Records with an inconclusive call do not appear. The source made the active and inactive calls. The call rests on the fitted dose curve; in most records, active means well fitted cell-killing curve with a large enough effect; inconclusive means small, poorly fitted or top-dose-only effect; inactive means flat fitted curve, though single readings scatter.
Experiment: Vero cells viability qHTS for Zika virus inhibitors (AID 1347167)
Details: cytotoxicity counter-screen (Zika); series mostly up to 45.9 µM; activity change, negative = cytotoxicity: at the top concentration
Text: Avindra Nath, Ph.D., National Institute of Neurological Disorders and Stroke (NINDS), Bethesda, MD
Radhakrishnan Padmanabhan, Ph.D., Georgetown University (GU), Washington D.C.
Zika Virus causes congenital defects, including microcephaly and is associated with Guillain-Barre syndrome, eningoencephalitis and myelitis in infected adult. […] Using a target-based approach, we hope to establish a screening paradigm to uncover novel, cell-active NS2B-NS3 protease (Zika Virus) specific inhibitors from NCATS' collection of small molecules using qHTS.
Four assay panel was created to identify potential Zika Virus inhibitors. Namely, (1) GU unlinked NS2B-NS3 AMC tagged protease qHTS, (2) GU unlinked NS2B-NS3 Rhodamine tagged protease qHTS, (3) NINDS linked NS2B-NS3 AMC tagged protease qHTS, (4) NINDS linked NS2B-NS3 Rhodamine tagged protease qHTS. Identified inhibitors were screened against the Vero and HepG2 cell viability assays using CellTiter Glo to exclude cytotoxic compounds.
Early Translation Branch (ETB)
National Center for Advancing Translational Sciences (NCATS), Rockville, MD
National Institute of Health (NIH), Bethesda, Maryland
Vero and HepG2 Cell Viability Assay:
Vero and HepG2 cell cytotoxicity were determined using a luminescent readout with CellTiter Glo reagent (Promega, Madison, WI), which is based on measuring the ATP content within cells. Briefly, 4 microL of Vero or HepG2 cells at 2.5 x 10^5 cells/mL in DMEM containing 4% FBS were dispensed into 1536-well solid bottom tissue treated white plate using a Multidrop Combi dispenser (Thermo Scientific). Plates were incubated at 37 degrees C, 95% humidity, and 5% CO2 overnight to allow for cell attachment. Compounds were dissolved in DMSO at different concentrations and transferred via pintool (Wako Automation), for a final concentration of 0.029 µM - 57 microM. Plates were again incubated for 24 to 48 hours, followed by a 2 microL addition of CellTiter Glo. Finally, plates were incubated for 30 minutes at 37 degrees C and 5% CO2 before being read on a ViewLux (Perkin Elmer) for luminescence.
On the % scale 0 is the no-effect control and ±100 the full control effect; potency means the concentration at half of the fitted maximal effect.

Row | SMILES | activity change, negative = cytotoxicity | Potency
1 | COC1C(O)C(C)O[C@@H](OC2CC[C@@]3(C)C4CC[C@]5(C)C(C6=CC(=O)OC6)CC[C@@]5(O)C4CC[C@@H]3C2)C1O (some centres not stated) | -5.52% (inactive) | 
2 | C=CCN1CCC2(C)c3cc(O)ccc3CC1C2C (configuration not stated) | -1.4% (inactive) | 
3 | CC(C)=CCCC1(C)C=Cc2c(O)c3c(c(CC=C(C)C)c2O1)OC12C(=CC4CC1C(C)(C)OC2(C/C=C(/C)C(=O)O)C4O)C3=O (configuration not stated) | -18.2% (inactive) | 
4 | CC1O[C@@H](O[C@@H]2C(O)C[C@H](O[C@@H]3C(O)C[C@@H](OC4CC[C@@]5(C)C6CC[C@]7(C)C(C8=CC(=O)OC8)CC[C@@]7(O)C6CC[C@@H]5C4)OC3C)OC2C)CC(O)[C@H]1O (some centres not stated) | -7.06% (inactive) | 
5 | CO[C@H]1[C@@H](O)CC(OC2[C@@H](O)CC(OC3[C@@H](O)C[C@H](OC4CC[C@@]5(C)C(CCC6C5CC(O)[C@]5(C)[C@H](C7=CC(=O)OC7)CCC65O)C4)O[C@@H]3C)O[C@@H]2C)O[C@@H]1C (some centres not stated) | -3.04% [at 91.6 µM] (inactive) | 
6 | C[C@@H]1[C@@H]2Cc3ccc(O)cc3[C@@]1(C)CCN2CCc1ccccc1 | -6.08% [at 91.6 µM] (inactive) | 
7 | C[C@H]1O[C@@H](O[C@H]2[C@@H](O)C[C@@H](O[C@H]3[C@@H](O)C[C@H](O[C@H]4CC[C@@]5(C)[C@H](CC[C@@H]6[C@@H]5CC[C@]5(C)[C@@H](C7=CC(=O)OC7)CC[C@]65O)C4)O[C@@H]3C)O[C@@H]2C)C[C@H](O)[C@@H]1O | -7.2% [at 91.6 µM] (inactive) | 
8 | C[C@@H]1O[C@@H](O[C@H]2C[C@@H](O)[C@]3(CO)C4C(CC[C@]3(O)C2)[C@@]2(O)CC[C@H](C3=CC(=O)OC3)[C@@]2(C)C[C@H]4O)[C@H](O)[C@H](O)[C@H]1O (some centres not stated) | -5.55% (inactive) | 
9 | COC(=O)c1cc2c(cn1)[nH]c1ccccc12 | -5.26% (inactive) | 
10 | Ic1cncc(OC[C@@H]2CCN2)c1 | -1.16% (inactive) | 
11 | CN(C(=O)Cc1ccc(Cl)c(Cl)c1)[C@@H](CN1CCCC1)c1cccc(OCC(=O)O)c1 | -2.26% (inactive) | 
12 | CC(C)=CCC[C@]1(C)C=Cc2c(O)c3c(c(CC=C(C)C)c2O1)O[C@]12C(=C[C@@H]4CC1C(C)(C)O[C@@]2(C/C=C(/C)C(=O)O)C4=O)C3=O |  | 8.29 µM (active)
13 | C[C@H]1O[C@@H](O[C@H]2[C@@H](O)C[C@H](O[C@H]3[C@@H](O)C[C@H](O[C@H]4CC[C@]5(C)C6CC[C@]7(C)[C@@H](C8=CC(=O)OC8)CC[C@]7(O)C6CC[C@@H]5C4)O[C@@H]3C)O[C@@H]2C)C[C@H](O)[C@@H]1O (some centres not stated) | -4.55% (inactive) | 
14 | CC(C)OC(=O)Nc1ccccc1 | -2.97% [at 91.6 µM] (inactive) | 
15 | CN1CC[C@@]23CCCCC2C1Cc1ccc(O)cc13 (some centres not stated) | -1.65% (inactive) | 
16 | Cc1ccc2c(c1)[C@]13CCCC[C@@H]1[C@H](C2)N(C)CC3 | -2.06% (inactive) | 
17 | CN1CC[C@@]23CCCC[C@@H]2[C@@H]1Cc1ccc(O)cc13 | -5.27% (inactive) | 
18 | C[C@H]1[C@H]2Cc3ccc(O)cc3[C@]1(C)CCN2CCc1ccccc1 | -5.09% [at 91.6 µM] (inactive) | 
19 | CC1OC(O[C@H]2C[C@@H](O)[C@]3(CO)[C@H]4[C@H](O)C[C@]5(C)[C@@H](C6=CC(=O)OC6)CC[C@]5(O)[C@@H]4CC[C@]3(O)C2)C(O)C(O)C1O (some centres not stated) | -5.79% (inactive) | 
20 | CC/C=C/C=C/C1(C)OC(OC)=C(C(=O)C2C(C)C(=O)c3cc(OC)c(O)c(O)c3C2(C)O)C1=O (configuration not stated) | -5.89% [at 26.9 µM] (inactive) | 
21 | C=CCN1CCC2(C)c3cc(O)ccc3C[C@H]1[C@H]2C | -3.26% (inactive) | 
22 | Clc1cncc(N2CCNCC2)n1 |  | inactive
